Rows were chosen to be rich in hits. Some 2.3% of all compounds tested hit in one or more screens of this group.
Giardia kill = kills Giardia lamblia. Giardia lamblia trophozoite viability. AID 540267. activity change, % at 7.66 µM, hits read low. hit rate 0.15% among 340,000; in the data active = activity change below about -80%; inconclusive = between about -30% and that limit;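 note: parasites exposed to compound for two days anaerobically before the ATP read; % is set by controls: 0 for no effect and ±100 for the full control effect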
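Each well holds 100 Giardia trophozoites and compound. After two days (48 hrs) at 37 deg C in anaerobic conditions, ATP is quantified by luminescence.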
FUS suppressor = suppressors of FUS proteinopathy in yeast; S. cerevisiae FUS-expressing, growth rescue, OD600, 24 h; Potency, µM (doses to about 76.6 µM), usual class: activators; hit rate 0.24% among 390,000;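 note: potency is the fitted concentration of half-maximal effect; plate controls were DMSO vehicle for no effect and reference control for full effect; nearly all actives have a fitted effect of over 55% in size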
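Restored growth of FUS-toxic S. cerevisiae, read as 600 nm absorbance after 24 h at 30C in galactose medium (starting OD 0.005). Controls CP55940 and DMSO.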
TRPV1 agonist = agonists of human vanilloid receptor 1 (TRPV1); Q8NER1; TRPV1-expressing cells, Fluo-8 calcium influx, agonist mode; activation, % at 8.33 µM; hit rate 0.19% among 320,000; AID 540275; in the data active = activation above about 80%; inconclusive = between about 30% and that limit; note: 0% is about no effect
Target sequence (Q8NER1 whole entry, looked up): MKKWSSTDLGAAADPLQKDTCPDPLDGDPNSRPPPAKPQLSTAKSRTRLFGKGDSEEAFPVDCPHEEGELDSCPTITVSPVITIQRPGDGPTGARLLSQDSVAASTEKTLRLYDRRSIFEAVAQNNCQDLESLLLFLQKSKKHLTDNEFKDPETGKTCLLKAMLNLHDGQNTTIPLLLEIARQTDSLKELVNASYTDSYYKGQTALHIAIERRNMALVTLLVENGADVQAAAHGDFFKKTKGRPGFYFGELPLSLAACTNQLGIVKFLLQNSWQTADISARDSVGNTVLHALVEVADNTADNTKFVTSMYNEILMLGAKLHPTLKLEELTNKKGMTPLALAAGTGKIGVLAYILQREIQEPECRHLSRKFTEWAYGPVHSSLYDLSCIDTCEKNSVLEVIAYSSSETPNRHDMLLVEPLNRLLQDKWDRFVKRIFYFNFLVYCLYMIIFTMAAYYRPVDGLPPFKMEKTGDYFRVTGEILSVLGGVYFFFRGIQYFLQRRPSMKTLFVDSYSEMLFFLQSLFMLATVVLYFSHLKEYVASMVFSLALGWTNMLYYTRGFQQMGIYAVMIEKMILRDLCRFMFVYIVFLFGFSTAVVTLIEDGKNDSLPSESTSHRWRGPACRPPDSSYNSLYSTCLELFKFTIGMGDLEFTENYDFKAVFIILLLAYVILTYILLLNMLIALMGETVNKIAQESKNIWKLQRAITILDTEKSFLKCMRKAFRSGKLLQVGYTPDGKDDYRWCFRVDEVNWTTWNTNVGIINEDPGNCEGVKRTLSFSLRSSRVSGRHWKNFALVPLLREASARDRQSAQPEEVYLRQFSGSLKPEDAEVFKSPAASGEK
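Fluo-8 calcium influx in TRPV1-expressing cells, kinetic read (ex 480/em 520 nm). Compound added and read 3 min for agonist activity, followed by capsaicin at EC20 final and 2 min further read for enhancement.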
ELG1 DNA repair = inhibitors of ELG1-dependent DNA repair in HEK293T cells; HEK293T ELG1-luciferase reporter, luminescence, 16 h; DNA damage induced by 5-fluorouridine; Potency, µM (top dose mostly 46.1 µM), for inactives: top-dose activity change, negative = inhibition, hits mostly inhibitors; hit rate 2.3% among 330,000; AID 504467; note: potency is the fitted concentration of half-maximal effect; % is set by controls: 0 for no effect and ±100 for the full control effect; nearly all actives have a fitted effect of over 55% in size
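HEK293T cells expressing luciferase-tagged ELG1 (2,000/well) received 5-Fluorouridine plus compound or DMSO for 16 hr at 37 °C. Luciferase was read by ONE-Glo luminescence after 30 min at room temperature.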
TRPV1 PAM = potentiators of human vanilloid receptor 1 (TRPV1). potentiation, % at 8.33 µM. Q8NER1. hit rate 0.02% among 320,000. TRPV1-expressing cells, Fluo-8 calcium influx, capsaicin EC20 potentiation; in the data active = potentiation above about 80%; inconclusive = between about 30% and that limit; note: 0% is about no effect
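Fluo-8 calcium influx in TRPV1-expressing cells, kinetic read (ex 480/em 520 nm). Compound added and read 3 min for agonist activity, followed by capsaicin at EC20 final and 2 min further read for enhancement.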
* marks the source's active call; other numbers are inactive results; i = inactive; ? = inconclusive; . = no result given; ! = not active in a repeat. Unless noted, calls come from the whole dose curve; as a rule, active = well fitted curve in the direction sought with a large enough effect; inconclusive = small, poorly fitted or top-dose-only effect, or another doubt; inactive = no such curve, though single readings can be large; an effect the other way counts as inactive or inconclusive.

SMILES	Giardia kill	FUS suppressor	TRPV1 agonist	ELG1 DNA repair	TRPV1 PAM
COc1ccc(S(=O)(=O)N(CC(=O)N2CCN(c3ccccc3OC)CC2)c2ccccc2)cc1	-5.1	?	-2.5	20.6µM*	0.3
O=C(Nc1ccc(F)cc1)OCc1cn(Cc2ccccc2)nn1	.	i	.	.	.
CC1=C(C(=O)Nc2ccccc2)C(c2ccc(C)o2)n2c(s/c(=C/c3ccccc3)c2=O)=N1 (configuration not stated)	-12.4	?	-8.5	20.6µM*	10.0
O=C(NCCN1CCOCC1)c1ccccc1N1C(=O)[C@@H]2Cc3c([nH]c4ccccc34)C(c3ccc(F)cc3)N2C1=O (some centres not stated)	11.9	i	-2.9	5.17µM*	-2.1
CCC(C)Nc1ccc(NC(C)CC)cc1 (configuration not stated)	-101.3*!	i	15.0	?	-14.0
O=c1c2sc3ccccc3c2n(Cc2cccc(Cl)c2)c(=O)n1Cc1ccco1	.	i	.	.	.
COc1cccc(CN(C)C(=O)c2ccc(OCC(=O)Nc3cccc(C(F)(F)F)c3)c(OC)c2)c1	-18.1	i	-2.2	14.6µM*	9.3
COc1ccccc1C(=O)Nc1ccccc1C(=O)OCc1cc(=O)n2ccsc2n1	.	i	.	.	.
Cn1nnnc1Sc1ncnc2scc(-c3cccc(Br)c3)c12	?	i	.	13µM*	.
CCOc1cc(N2CCOCC2)c(OCC)cc1NC(=O)c1cnccn1	11.9	i	.	10.3µM*	.
O=C(c1ccc2c(=O)n(CCc3ccccc3)c(=O)[nH]c2c1)N1CCN(c2ccc(Cl)cc2)CC1	.	i	.	.	.
O=[N+]([O-])c1cc(-c2n(-c3ccccn3)c3ccccc3[n+]2-c2ccccn2)ccc1Cl	-7.3	i	2.7	18.3µM*	4.6
CC(C)Oc1ccc(CNC(=O)Cn2ccc3cc(S(=O)(=O)N4CCCC4)ccc32)cc1	-3.3	i	-1.6	-2.1%	1.5
Cc1ccc(Cc2c(C)c(C#N)c3[nH]c4ccccc4n3c2=O)cc1	38.5	i	?	18.3µM*	-2.7
CC(C)OC(=O)c1cn(-c2ccccc2)nc1-c1ccc2c(c1)OCCO2	8.1	i	?	23.1µM*	-12.6
O=C(Nc1ccc2c(c1)CCC2)c1cccc(S(=O)(=O)N2CCN(c3ccccc3)CC2)c1	-14.0	14.1µM*	-1.7	-11.8%	3.0
Cn1c2ccccc2c2ncn(Cc3ccc(F)cc3)c(=O)c21	-10.6	i	80.3*	9.0%	-2.5
O=C(O)CSc1cc(NS(=O)(=O)c2ccc(Br)cc2)c2ccccc2c1O	-22.6	i	1.6	14.6µM*	6.0
Cc1ncc([N+](=O)[O-])n1CC(=O)Nc1ccccc1Cl	.	i	.	.	.
COc1ccc(-c2cc3ccc(F)cc3cn2)cc1	-12.8	i	.	?	.
Cc1nc(N2CCCCC2)sc1C(=O)c1cccc([N+](=O)[O-])c1	-19.2	i	16.5	1.5%	2.7
CCN1CCN(c2ccc(NC(=O)c3cccc(S(=O)(=O)N4CCCC4)c3)cc2)CC1	4.3	.	.	12.0%	.
CCOC(=O)c1cc(NC(=O)c2ccc(F)cc2)c(=O)n2c1oc1ccc(Cl)cc12	.	i	.	.	.
COc1cc(C2C(C#N)=C(N)Oc3c2ccc2ccccc32)ccc1OCC(=O)Nc1cccc(C)c1 (configuration not stated)	-11.1	?	-3.0	9.2µM*	4.0
CCOc1ccc(NC(=O)c2cc3cc(C)ccc3n2C)cc1	.	i	.	.	.
SMILES	Giardia kill	FUS suppressor	TRPV1 agonist	ELG1 DNA repair	TRPV1 PAM
C=CCN=C1SCC(=O)N1S(=O)(=O)c1ccc(C)cc1	-2.0	i	1.0	13.7%	?
CC(C)CCn1c(N2CCN(Cc3ccccc3)CC2)nc2c1c(=O)[nH]c(=O)n2C	.	.	5.8	?	-3.1
COc1ccc(NC(=O)c2cc3c(-c4ccc(OC)c(OC)c4)nn(C)c3s2)cc1OC	1.4	i	-7.4	1.64µM*	-5.1
O=C(Nc1ccc(N2CCN(C(=O)c3ccco3)CC2)cc1)c1ccc(F)cc1	-0.4	i	0.4	20.6µM*	-25.1
Cc1ccc(S(=O)(=O)Nc2ccc(Br)cc2C(NCC(=O)O)c2ccccc2)cc1 (configuration not stated)	1.7	.	-0.1	5.1%	-2.1
O=C(Nc1nccs1)C1CCCN(S(=O)(=O)c2cccc3cccnc23)C1 (configuration not stated)	1.6	i	3.1	23.1µM*	14.1
COc1ccc(C(=O)C2CCCN(C(=O)c3noc4c3CCCC4)C2)c(C)c1 (configuration not stated)	12.0	i	?	25.9µM*	-18.5
Cn1c(O)c(N=NC(=S)Nc2ccccc2F)c2cc(S(=O)(=O)N3CCOCC3)ccc21	-0.8	i	2.3	1.83µM*	0.0
CCOc1cc(Cl)c(S(=O)(=O)n2ccnc2)cc1Cl	.	i	.	.	.
Cc1nn(C)c(C(=O)Nc2ccc(S(=O)(=O)NC34CC5CC(CC(C5)C3)C4)cc2)c1Br	-0.9	i	2.1	?	80.7*
COc1ccc(N2CCN(C(=O)c3ccc(CNS(=O)(=O)c4ccc(C)cc4)cc3)CC2)cc1	?	i	-1.0	-12.9%	6.1
CCCCCCn1cc(CN2CC(N3CCN(CCO)CC3)CS2(=O)=O)nn1 (configuration not stated)	.	i	.	.	.
COc1cccc(CNC(=O)C2CCCN(c3nnc(-n4c(C)ccc4C)s3)C2)c1OC (configuration not stated)	.	i	.	.	.
CCn1cc(C(=O)NCc2cccc(F)c2)c(=O)c2cc(F)c(N3CCN(C(=O)c4ccco4)CC3)cc21	-7.0	i	-0.8	13µM*	2.7
O=c1cc(-c2ccccc2)oc2ccc(Cl)cc12	7.9	.	.	.	.
CC(=O)c1cccc(NC(=O)C2CCCN(S(=O)(=O)c3cccc4cccnc34)C2)c1 (configuration not stated)	7.8	i	5.3	16.4µM*	?
CCn1c(CN2CCCCC2)nc2cc(S(=O)(=O)N3CCCCC3)ccc21	26.2	i	?	-1.8%	-18.6
CCO[C@H]1OC(C(=O)N2CCN(Cc3ccc4c(c3)OCO4)CC2)=C[C@@H](c2cn(C(C)=O)c3ccccc23)[C@@H]1CCCO	-26.3	i	9.5	10.3µM*	-8.7
CCCC1=Nc2cc(C(=O)NCC(C)c3ccccc3)ccc2Sc2ccccc21 (configuration not stated)	.	i	.	.	.
CCn1cc(C(=O)NCc2cccnc2)c(=O)c2cc(F)c(N3CCN(C(=O)c4ccco4)CC3)cc21	-9.1	i	4.0	20.6µM*	-4.6
